According to PubChem BioAssay (EPA / NIEHS):
Where “and” joins values, the source holds several entries; their conditions need not be identical. Equal values may be shown once. Results filed as inconclusive are left out. A structure can be active in one record and inactive in another. Calls of active or inactive are those of the source. The calls were made as follows, unless noted: active = hit-call score of the fitted dose curve at least 0.9, where 1 is the maximum; inactive = score below 0.9.

How the values were obtained:
[1] = molecular target: human RAR-related Orphan Receptor gamma (RORg), RORC (gene 6097) (UniProt P51449); assay: ATG_RORg_TRANS: Attagene TRANS-FACTORIAL HepG2 Assay for human RAR-related Orphan Receptor gamma (RORg) (AID 2283011; active = hit-call score of the fitted dose curve at least 0.9, where 1 is the maximum;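 as to AC50: potency for induction of reporter transcripts above DMSO so activators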)
Sequence of human RAR-related Orphan Receptor gamma (RORg), RORC (gene 6097) (P51449 whole entry, looked up, the tested form may be a part): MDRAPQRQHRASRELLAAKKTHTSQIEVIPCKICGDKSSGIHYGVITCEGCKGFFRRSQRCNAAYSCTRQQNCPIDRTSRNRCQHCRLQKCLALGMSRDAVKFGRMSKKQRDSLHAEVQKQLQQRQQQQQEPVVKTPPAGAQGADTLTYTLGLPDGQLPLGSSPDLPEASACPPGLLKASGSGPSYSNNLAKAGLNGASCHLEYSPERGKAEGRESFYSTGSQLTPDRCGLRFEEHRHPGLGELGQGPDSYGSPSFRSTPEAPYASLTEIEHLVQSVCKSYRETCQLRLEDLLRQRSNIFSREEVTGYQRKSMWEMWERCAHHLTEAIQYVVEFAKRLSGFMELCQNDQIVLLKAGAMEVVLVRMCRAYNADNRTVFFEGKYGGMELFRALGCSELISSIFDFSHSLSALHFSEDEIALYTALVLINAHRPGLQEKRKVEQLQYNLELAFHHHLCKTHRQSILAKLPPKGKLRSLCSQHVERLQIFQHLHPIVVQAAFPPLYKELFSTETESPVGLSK
Procedure, shortened: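 Readout: reporter transcript induction (RT-PCR, fluorescent primer extension, capillary electrophoresis) after 24 h compound exposure of transiently transfected HepG2 cells carrying a RORg-Gal4 chimera and GAL4-UAS reporters; DMSO served as baseline, with increasing signal fitted.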

[2] = read-out: E-selectin (Homo sapiens) (UniProt P16581); assay: BSK_3C_Eselectin: BioMAP Diversity Plus: 3C Assay for Eselectin Biomarker Activity (AID 2283015); settings: primary human endothelial cells (HUVEC); actives raise or lower the signal
Procedure, shortened: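 Primary human umbilical vein endothelial cells (3C system) were dosed with chemical and cell-surface E-selectin measured by ELISA 24 h later. Bidirectional curve fitting used DMSO as negative control and baseline.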

[3] = read-out: Interleukin-1 alpha (IL1a), IL1A (gene 3552); assay: BSK_BE3C_IL1a: BioMAP Diversity Plus: BE3C Assay for Interleukin-1 alpha (IL1a) Biomarker Activity (AID 2283016); settings: primary human bronchial epithelial cells; actives raise or lower the signal
Procedure, shortened: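 Signal from IL-1a ELISA, taken 24 h after chemical dosing of human bronchial epithelial cells, is compared with DMSO as baseline using bidirectional curve fitting.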

[4] = read-out: Monocyte Chemoattractant Protein-1 (MCP1), CCL2 (gene 6347); assay: BSK_3C_MCP1: BioMAP Diversity Plus: 3C Assay for Monocyte Chemoattractant Protein-1 (MCP1) Biomarker Activity (AID 2283017); settings: primary human endothelial cells (HUVEC); actives raise or lower the signal
Procedure, shortened: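 Primary human umbilical vein endothelial cells (3C system) were exposed to test chemical for 24 h, after which MCP-1 was quantified by ELISA. Activity was fitted bidirectionally against DMSO as negative control and baseline.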

[5] = read-out: Human Leukocyte Antigen - DR isotype (HLADR), HLA-DRA (gene 3122); assay: BSK_3C_HLADR: BioMAP Diversity Plus: 3C Assay for Human Leukocyte Antigen - DR isotype (HLADR) Biomarker Activity (AID 2283019); settings: primary human endothelial cells (HUVEC); actives raise or lower the signal
Procedure, shortened: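 Primary human umbilical vein endothelial cells (3C system) were dosed with compound and cell-surface HLA-DR was quantified by ELISA at 24 h. Activity was fitted bidirectionally against DMSO as negative control and baseline.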

[6] = read-out: Interleukin-8 (IL8), CXCL8 (gene 3576); assay: BSK_3C_IL8: BioMAP Diversity Plus: 3C Assay for Interleukin-8 (IL8) Biomarker Activity (AID 2283020); settings: primary human endothelial cells (HUVEC); actives raise or lower the signal
Procedure, shortened: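 Endothelial primary cells of human umbilical vein origin are dosed with chemical; after 24 h the IL-8 biomarker is measured by ELISA, and concentration–response is fitted in both directions versus DMSO.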

[7] = read-out: Monokine induced gamma interferon (MIG), CXCL9 (gene 4283); assay: BSK_3C_MIG: BioMAP Diversity Plus: 3C Assay for Monokine induced gamma interferon (MIG) Biomarker Activity (AID 2283021); settings: primary human endothelial cells (HUVEC); actives raise or lower the signal;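 as to AC50: MIG protein level measured by immunoassay in the treated endothelial cultures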
Procedure, shortened: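 Endothelial primary cells (human umbilical vein) are dosed with test chemical in the 3C system. MIG levels are measured by ELISA at 24 h and fitted in both directions relative to DMSO.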

[8] = molecular target: human Vitamin D Receptor (VDR), VDR (gene 7421) (UniProt P11473); assay: ATG_VDR_TRANS: Attagene TRANS-FACTORIAL HepG2 Assay for human Vitamin D Receptor (VDR) (AID 2283022; active = hit-call score of the fitted dose curve at least 0.9, where 1 is the maximum)
Sequence of human Vitamin D Receptor (VDR), VDR (gene 7421) (P11473 whole entry, looked up, the tested form may be a part): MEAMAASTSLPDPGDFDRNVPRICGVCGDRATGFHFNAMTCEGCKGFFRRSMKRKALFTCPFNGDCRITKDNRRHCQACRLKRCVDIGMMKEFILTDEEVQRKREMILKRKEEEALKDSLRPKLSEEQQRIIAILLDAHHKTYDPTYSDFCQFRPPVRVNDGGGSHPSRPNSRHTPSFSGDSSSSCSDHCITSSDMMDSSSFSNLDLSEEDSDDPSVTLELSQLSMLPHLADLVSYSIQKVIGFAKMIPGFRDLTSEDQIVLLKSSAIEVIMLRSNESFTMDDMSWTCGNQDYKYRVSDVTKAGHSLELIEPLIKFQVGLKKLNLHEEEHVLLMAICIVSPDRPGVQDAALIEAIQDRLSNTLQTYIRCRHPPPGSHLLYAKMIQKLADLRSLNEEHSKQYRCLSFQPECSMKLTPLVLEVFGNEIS
Procedure, shortened: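 HepG2 cells were transiently transfected with multiple GAL4-UAS reporter units, so signal reflects exogenous chimeric receptor-Gal4 activity. After 24 h compound exposure, reporter mRNA was measured by RT-PCR, fluorescent labelling and capillary electrophoresis, fitted for gain of signal versus DMSO.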

[9] = BSK_3C_SRB: Viability Assessment in the BioMAP Diversity Plus: 3C Assay (AID 2283023); settings: primary human endothelial cells (HUVEC);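 also: fitted both ways against DMSO so a hit may be signal rise or drop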
Procedure, shortened: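 Primary human umbilical vein endothelial cells in the 3C system were read 24 h after compound dosing. Total protein was stained with 0.1% sulforhodamine B after 10% TCA fixation and read at 560 nm, with bidirectional fitting against DMSO as baseline.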

[10] = read-out: Matrix Metallopeptidase 1 (MMP1), MMP1 (gene 4312); assay: BSK_BE3C_MMP1: BioMAP Diversity Plus: BE3C Assay for Matrix Metallopeptidase 1 (MMP1) Biomarker Activity (AID 2283024); settings: primary human bronchial epithelial cells; actives raise or lower the signal
Procedure, shortened: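 MMP1 signal, measured by ELISA after a 24 h chemical exposure of human primary bronchial epithelial cells, is analysed with bidirectional fitting using DMSO as negative control.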

[11] = BSK_3C_Vis: BioMAP Diversity Plus: 3C Assay for Morphology Visualization (AID 2283025); settings: primary human endothelial cells (HUVEC);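 also: fitted both ways so gain or loss versus DMSO counts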
Procedure, shortened: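 Morphology read by light microscopy serves as a background control for the multiplexed 3C assay in human umbilical vein endothelial cells, taken 24 h after dosing, with DMSO as the negative control and bidirectional curve fitting.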

[12] = read-out: Pselectin, SELP (gene 6403); assay: BSK_4H_Pselectin: BioMAP Diversity Plus: 4H Assay for Pselectin Biomarker Activity (AID 2283026); settings: primary human endothelial cells (HUVEC); actives raise or lower the signal
Procedure, shortened: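 Endothelial primary cells (human umbilical vein) are dosed, incubated 24 h, and assayed for surface P-selectin by ELISA; responses in either direction are fitted relative to the DMSO negative control.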

[13] = BSK_BE3C_SRB: Viability Assessment in the BioMAP Diversity Plus: BE3C Assay (AID 2283028); settings: primary human bronchial epithelial cells;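 as to AC50: fitted both ways so AC50 may mark signal gain or loss versus DMSO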
Procedure, shortened: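 Human primary bronchial epithelial cells were exposed to test chemicals for 24 h. Total protein in parallel cultures was then measured by staining with 0.1% sulforhodamine B after 10% TCA fixation, with absorbance read at 560 nm. Activity was fitted bidirectionally against DMSO.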

[14] = read-out: Thrombomodulin, THBD (gene 7056); assay: BSK_3C_Thrombomodulin: BioMAP Diversity Plus: 3C Assay for Thrombomodulin Biomarker Activity (AID 2283029); settings: primary human endothelial cells (HUVEC); actives raise or lower the signal
Procedure, shortened: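 Endothelial cells from umbilical vein are dosed with test chemical and incubated 24 h. Thrombomodulin is then quantified by ELISA, with DMSO serving as negative control and activity baseline.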

[15] = read-out: Urokinase-type plasminogen activator receptor (uPAR), PLAUR (gene 5329); assay: BSK_4H_uPAR: BioMAP Diversity Plus: 4H Assay for Urokinase-type plasminogen activator receptor (uPAR) Biomarker Activity (AID 2283030); settings: primary human endothelial cells (HUVEC); actives raise or lower the signal
Procedure, shortened: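 Primary human umbilical vein endothelial cells were exposed to chemical for 24 h before cell-surface uPAR was quantified by ELISA. Activity was fitted bidirectionally against the DMSO negative control baseline.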

[16] = molecular target: Retinoic acid receptor RXR-alpha (Homo sapiens) (UniProt P19793); assay: ATG_RXRa_TRANS: Attagene TRANS-FACTORIAL HepG2 Assay for human Retinoid X Receptor alpha (RXRa) (AID 2283012; active = hit-call score of the fitted dose curve at least 0.9, where 1 is the maximum)
Sequence of Retinoic acid receptor RXR-alpha (Homo sapiens) (P19793 whole entry, looked up, the tested form may be a part): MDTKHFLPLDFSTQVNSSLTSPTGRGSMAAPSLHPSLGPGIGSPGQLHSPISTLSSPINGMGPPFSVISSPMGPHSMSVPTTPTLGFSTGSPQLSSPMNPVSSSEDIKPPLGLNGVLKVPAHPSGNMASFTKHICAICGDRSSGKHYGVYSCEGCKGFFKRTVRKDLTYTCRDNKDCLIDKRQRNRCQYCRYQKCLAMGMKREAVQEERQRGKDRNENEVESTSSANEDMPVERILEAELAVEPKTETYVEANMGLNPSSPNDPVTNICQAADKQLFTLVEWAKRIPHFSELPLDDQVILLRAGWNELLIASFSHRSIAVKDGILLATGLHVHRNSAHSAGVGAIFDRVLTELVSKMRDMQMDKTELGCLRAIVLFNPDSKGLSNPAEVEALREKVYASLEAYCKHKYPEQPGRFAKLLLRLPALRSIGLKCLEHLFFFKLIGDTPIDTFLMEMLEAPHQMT
Procedure, shortened: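 Measures exogenous chimeric NR-GAL4 activity in transfected HepG2 liver cells after 24 h of dosing. Induced reporter mRNA was detected by RT-PCR with capillary electrophoresis, and gain of signal was analysed against DMSO.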

[17] = molecular target: human Retinoid X Receptor beta (RXRb), RXRB (gene 6257) (UniProt P28702); assay: ATG_RXRb_TRANS: Attagene TRANS-FACTORIAL HepG2 Assay for human Retinoid X Receptor beta (RXRb) (AID 2283013; active = hit-call score of the fitted dose curve at least 0.9, where 1 is the maximum)
Sequence of human Retinoid X Receptor beta (RXRb), RXRB (gene 6257) (P28702 whole entry, looked up, the tested form may be a part): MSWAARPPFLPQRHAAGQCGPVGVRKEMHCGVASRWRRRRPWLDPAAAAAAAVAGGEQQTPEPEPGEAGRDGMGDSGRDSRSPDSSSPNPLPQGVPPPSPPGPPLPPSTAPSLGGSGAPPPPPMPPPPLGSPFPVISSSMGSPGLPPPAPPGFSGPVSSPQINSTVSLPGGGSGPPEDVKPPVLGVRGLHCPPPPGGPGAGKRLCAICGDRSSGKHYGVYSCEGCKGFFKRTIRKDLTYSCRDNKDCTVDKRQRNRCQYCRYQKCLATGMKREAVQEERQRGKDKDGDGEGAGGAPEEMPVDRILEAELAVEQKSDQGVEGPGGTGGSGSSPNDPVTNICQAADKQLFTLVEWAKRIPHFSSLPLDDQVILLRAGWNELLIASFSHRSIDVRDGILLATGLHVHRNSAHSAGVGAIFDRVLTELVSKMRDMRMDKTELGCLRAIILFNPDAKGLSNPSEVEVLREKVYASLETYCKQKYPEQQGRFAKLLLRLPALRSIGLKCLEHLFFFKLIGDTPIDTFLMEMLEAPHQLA
Procedure, shortened: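 Chimeric receptor-Gal4 activity was assessed in transiently transfected human HepG2 cells after 24 h exposure. Transcripts from GAL4-UAS reporters were quantified by fluorescent RT-PCR and capillary electrophoresis, with DMSO as negative control and baseline.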

[18] = molecular target: human Thyroid Receptor alpha (THRa1), THRA (gene 7067) (UniProt P10827); assay: ATG_THRa1_TRANS: Attagene TRANS-FACTORIAL HepG2 Assay for human Thyroid Receptor alpha (THRa1) (AID 2283014; active = hit-call score of the fitted dose curve at least 0.9, where 1 is the maximum)
Sequence of human Thyroid Receptor alpha (THRa1), THRA (gene 7067) (P10827 whole entry, looked up, the tested form may be a part): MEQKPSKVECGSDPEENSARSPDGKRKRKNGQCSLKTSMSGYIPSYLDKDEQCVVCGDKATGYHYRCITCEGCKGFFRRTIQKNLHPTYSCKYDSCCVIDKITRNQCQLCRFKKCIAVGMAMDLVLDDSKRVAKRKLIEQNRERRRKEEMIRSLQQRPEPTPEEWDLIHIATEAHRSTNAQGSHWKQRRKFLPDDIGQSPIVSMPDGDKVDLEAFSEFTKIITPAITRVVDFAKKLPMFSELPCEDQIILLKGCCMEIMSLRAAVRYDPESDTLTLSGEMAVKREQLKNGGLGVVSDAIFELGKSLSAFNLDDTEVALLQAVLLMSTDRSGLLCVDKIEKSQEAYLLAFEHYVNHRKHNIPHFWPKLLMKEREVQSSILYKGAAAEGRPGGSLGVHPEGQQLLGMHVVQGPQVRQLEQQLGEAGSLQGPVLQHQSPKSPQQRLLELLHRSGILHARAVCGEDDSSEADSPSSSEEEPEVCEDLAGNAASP
Procedure, shortened: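 HepG2 cells transiently transfected with multiplexed GAL4-UAS reporter units for exogenous chimeric THRa1-Gal4; reporter mRNA measured 24 h after dosing by RT-PCR, 6-FAM labelling, HpaI digestion and capillary electrophoresis. Gain-of-signal fitted versus DMSO baseline.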

[19] = BSK_4H_SRB: Viability Assessment in the BioMAP Diversity Plus: 4H Assay (AID 2283027); settings: primary human endothelial cells (HUVEC);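 also: cells exposed to compound for 24 h before staining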;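 as to AC50: curves fitted both ways versus DMSO so AC50 may be loss or gain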
Procedure, shortened: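 HUVEC, 24 h post-dose; 10% TCA fix, 0.1% SRB stain, A560 nm. Total protein = overt cytotoxicity, parallel to biomarker read. Bidirectional fit vs DMSO baseline.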

[20] = read-out: Monocyte Chemoattractant Protein-1 (MCP1), CCL2 (gene 6347); assay: BSK_4H_MCP1: BioMAP Diversity Plus: 4H Assay for Monocyte Chemoattractant Protein-1 (MCP1) Biomarker Activity (AID 2283018); settings: primary human endothelial cells (HUVEC); actives raise or lower the signal
Procedure, shortened: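 Endothelial cells from umbilical vein were treated with test chemical, then after 24 h MCP-1 levels were quantified by ELISA; endpoint values came from bidirectional fitting with DMSO as baseline of activity.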

Measured: AC50

Sequence of E-selectin (Homo sapiens) (P16581 whole entry, looked up): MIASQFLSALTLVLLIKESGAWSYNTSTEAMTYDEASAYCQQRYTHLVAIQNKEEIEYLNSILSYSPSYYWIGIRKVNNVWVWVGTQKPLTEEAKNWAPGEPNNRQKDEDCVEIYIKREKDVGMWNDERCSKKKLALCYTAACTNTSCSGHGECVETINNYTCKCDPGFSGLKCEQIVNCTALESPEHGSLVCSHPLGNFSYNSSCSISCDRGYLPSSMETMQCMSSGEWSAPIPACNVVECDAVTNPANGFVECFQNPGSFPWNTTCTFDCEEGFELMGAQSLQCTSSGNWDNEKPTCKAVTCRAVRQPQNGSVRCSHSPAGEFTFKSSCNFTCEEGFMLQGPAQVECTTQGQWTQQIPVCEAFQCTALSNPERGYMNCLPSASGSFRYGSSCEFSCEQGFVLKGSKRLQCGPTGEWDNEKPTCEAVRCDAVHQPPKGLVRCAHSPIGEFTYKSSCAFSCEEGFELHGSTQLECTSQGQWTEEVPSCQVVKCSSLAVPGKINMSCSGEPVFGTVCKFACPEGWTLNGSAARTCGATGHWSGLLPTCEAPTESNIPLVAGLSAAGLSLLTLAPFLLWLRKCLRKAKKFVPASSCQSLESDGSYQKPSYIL

CC(=O)N1CCN(c2ccc(OC[C@H]3CO[C@](Cn4ccnc4)(c4ccc(Cl)cc4Cl)O3)cc2)CC1
inactive: [1] | [2] | [3] | [8] | [10] | [13] | [14]
active: [4] 31.9 µM | [5] 25.2 µM | [6] 31.3 µM | [7] 34.5 µM | [9] 29.1 µM | [11] 37.5 µM | [12] 14.8 µM | [15] 32.9 µM

c1ccc2ccccc2c1
active: [17] 38.9 µM
inactive: [1] | [16] | [17] | [18] | [2] | [3] | [4] | [5] | [6] | [7] | [8] | [9] | [10] | [11] | [12] | [19] | [13] | [14] | [15]

OCCO
not listed: [1] | [6] | [14]
inactive: all other assays above

CO[C@H]1/C=C/O[C@@]2(C)Oc3c(C)c(O)c4c(O)c(c(/C=N/N5CCN(C)CC5)c(O)c4c3C2=O)NC(=O)/C(C)=C\C=C\[C@H](C)[C@H](O)[C@@H](C)[C@@H](O)[C@@H](C)[C@H](OC(C)=O)[C@@H]1C
not listed: [17]
inactive: all other assays above

CC/C(=C(/CC)c1ccc(O)cc1)c1ccc(O)cc1
active: [17] 6.68 µM [middle of 4 runs] | [2] 31.5 µM | [3] 29.9 µM | [4] 31 µM | [5] 27.7 µM | [6] 32.6 µM | [7] 35.8 µM | [9] 20 µM | [10] 35.1 µM | [11] 8.57 µM | [12] 20 µM | [19] 22.8 µM | [13] 33.6 µM | [15] 17.8 µM
inactive: [16] | [17] | [8] | [14]

O=c1c(-c2ccc(O)cc2)coc2cc(O)cc(O)c12
active: [1] 26.5 µM | [17] 25.2 µM and 27.2 µM | [4] 25.3 µM | [20] 8.42 µM | [5] 21.1 µM | [9] 25.8 µM | [10] 15.3 µM | [11] 39 µM | [12] 17.1 µM | [15] 14.1 µM
inactive: [1] | [16] | [17] | [18] | [2] | [7] | [8] | [13] | [14]
